# Test results as given in PubChem BioAssay (Tox21).
# Results filed as inconclusive are left out. Entries that show only a call come without a potency. Active and inactive are the calls of the source. The call rests on the fitted dose curve; in most records, active means well fitted cell-killing curve with a large enough effect in the repeat runs; inconclusive means weak or mixed curves, or effect the other way; inactive means flat fitted curve, though single readings scatter.
# Assay: qHTS RealTime-Glo MT Cell Viability Assay in HEK293 cells - 24 hour (AID 1224886); further: nearly all actives have a fitted effect of over 50% in size
# Settings: RealTime-Glo luminescence; series mostly up to 76.8 µM
# Source text: National Center for Advancing Translational Sciences [NCATS]
# NIH Chemical Genomics Center [NCGC]
# U.S. Environmental Protection Agency [EPA]
# National Institutes of Environmental Health Sciences [NIEHS]
# National Toxicology Program [NTP]
# U.S. Food and Drug Administration [FDA]
# Measure of cell viability is critical in the cell-base assay. Analysis of cell viability is necessary for the characterization of cell responses to cytotoxic drugs and environmental stress. A RealTime-Glo MT Cell Viability Assay to monitor cell viability in real time of continues cell culture during 40 hours of compound treatment was used to screen Tox21 10K library compounds in Hek293 cells. The RealTime-Glo MT Cell Viability Assay is a nonlytic, homogeneous, bioluminescent method to measure cell viability in real time using a simple, plate-based method. The assay involves adding NanoLuc luciferase and a cell-permeant prosubstrate to cells in culture. Viable cells reduce the proprietary prosubstrate to generate a substrate for NanoLuc luciferase. This substrate diffuses from cells into the surrounding culture medium, where it is rapidly used by the NanoLuc Enzyme to produce a luminescent signal. The signal correlates with the number of viable cells, making the assay well suited for cytotoxicity studies.
# Tox21 Assay Protocol Summary:
# The mixture of Hek293 cell suspension and reagents were dispensed at 600cells/6 ul/well in 1536-well tissue culture treated black solid bottom plates using a Multidrop dispenser. After the assay plates were incubated at a 37 C/5% CO2 incubator for 5 hours, 23 nL of compounds dissolved in DMSO, positive and negative controls was transferred to the assay plate by a pintool work station. The plates were incubated at 37 C for 40 hours. The luminescence intensity were measured at 0h, 8h, 16h, 24h, 32h and 40h time points using ViewLux plate reader during compound treatment.
# Potency means the concentration at half of the fitted maximal effect.
row,SMILES,Potency
1,C(=C(c1ccccc1)c1ccccc1)c1ccccc1,inactive
2,c1cc(CN2CCCCC2)cc(OCCCNc2nc3ccccc3s2)c1,9.52 µM (active)
3,CC(=O)N[C@@H](CCC(N)=O)C(=O)O,inactive
4,CCO[Si](CCCN=C=O)(OCC)OCC,inactive
5,O=C1CC2(CCCC2)CC(=O)N1,inactive
6,Nc1cc(C(Cl)=C(Cl)Cl)c(S(N)(=O)=O)cc1S(N)(=O)=O,inactive
7,Nc1ccc2cc(S(=O)(=O)O)ccc2c1,inactive
8,CC(CCO)CCCC(C)(C)O (stereo not given),inactive
9,CO,inactive
10,Cn1cnc2c(=O)[nH]c(N)nc21,inactive
11,CCCCCCCCCCCCCCCCCCOCC(O)CO (stereo not given),inactive
12,Oc1ccc2c(c1)OC[C@@H](N1CCC(O)(c3ccc(F)cc3)CC1)[C@H]2O,inactive
13,CC(=O)O[C@H](CC(=O)[O-])C[N+](C)(C)C,inactive
14,O=C1C(CCS(=O)c2ccccc2)C(=O)N(c2ccccc2)N1c1ccccc1 (stereo not given),inactive
15,CN(C)CCn1nnnc1SCC1=C(C(=O)O)N2C(=O)[C@@H](NC(=O)Cc3csc(N)n3)[C@H]2SC1,inactive
16,CCCCC=O,inactive
17,NCCNC(=O)c1ccc(Cl)cn1,inactive
18,COCCOC(=O)CC#N,inactive
19,O=Cc1ccccc1[N+](=O)[O-],inactive
20,CCn1c(=O)c2c(nc(/C=C/c3ccc(OC)c(OC)c3)n2C)n(CC)c1=O,1.69 µM (active)

row,SMILES,Potency
1,CN(C)C(=O)C(CCN1CCC(O)(c2ccc(Cl)cc2)CC1)(c1ccccc1)c1ccccc1,9.52 µM (active)
2,Cc1c(F)cc2c(=O)c(C(=O)O)cn3c2c1CCC3C (stereo not given),inactive
3,CCCCCCCCCCCCCCC,inactive
4,CC(C)(C)CC(C)(C)N,inactive
5,O=C1OC(=O)c2cc([N+](=O)[O-])ccc21,inactive
6,CC(C)CCCCCCN,inactive
7,CCCOCC(C)OCC(C)O (stereo not given),inactive
8,CN(C)C(=O)Nc1ccccc1,inactive
9,c1ccc2cnncc2c1,inactive
10,C1COCCO1,inactive
11,C=C(C)C(=O)OCCC(C)OC(=O)C(=C)C (stereo not given),inactive
12,Nc1cc(N)cc(C(=O)O)c1,inactive
13,O=C(O)c1cccc(C(=O)O)n1,inactive
14,Cc1ccccc1Br,inactive
15,COC(C(=O)O)c1ccccc1 (stereo not given),inactive
16,O=C(O)C1CCC1,inactive
17,CO[Si](CCCNCCC[Si](OC)(OC)OC)(OC)OC,inactive
18,O=C(O)c1ccc[n+]([O-])c1,inactive
19,COc1cc(C)cc(O)c1,inactive
20,C=CC(=O)OCCCCCC,inactive
